# High-throughput results (PubChem)
# NPC1 prom act = activators of NPC1 promoter. Potency, µM (series often up to 9.22 µM), for the others: top-dose activation, actives largely listed as activators. Huh7 NPC1 promoter luciferase reporter, 24 h. 2.4% of 320,000 active; also: % of control where 0% means no effect; nearly all actives have a fitted effect of over 60% in size
#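 Compounds in DMSO were transferred onto Huh7 NPC1-luciferase reporter cells pre-incubated 2 h; after 24 h at 37 °C, Amplite reagent was dispensed and luminescence recorded 10 min later.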
# SMN2 splice up = increases expression of the SMN2 splice variant; Potency, µM (highest dose often 46.1 µM), without a hit: top-dose activity change, positive = activation, actives largely listed as activators; HEK293 SMN2-luciferase splicing reporter, luminescence, 30-36 h; 2.8% of 210,000 active; also: % of control where 0% means no effect; nearly all actives have a fitted effect of over 55% in size
#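 qHTS luciferase splicing reporter: luminescence rises when SMN2 exon 7 is included in transfected HEK293 cells. Compound exposure lasted 30-36 h at 37C, with 4.5 mM final sodium butyrate as control, followed by a ONE-Glo read.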
# FLuc counter = counter-screen for miR-21 project: firefly luciferase inhibitors or activators | P08659 | purified FLuc, Km substrates, luminescence inhibition | Potency, µM (highest dose often 57.5 µM), inactives show top-dose activity change, negative = inhibition, usual class: inhibitors | 6.9% of 360,000 active;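 also: plate controls were vehicle for no effect and reference inhibitor for full effect; nearly all actives have a fitted effect of over 55% in size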
# Target sequence (P08659 whole entry, looked up): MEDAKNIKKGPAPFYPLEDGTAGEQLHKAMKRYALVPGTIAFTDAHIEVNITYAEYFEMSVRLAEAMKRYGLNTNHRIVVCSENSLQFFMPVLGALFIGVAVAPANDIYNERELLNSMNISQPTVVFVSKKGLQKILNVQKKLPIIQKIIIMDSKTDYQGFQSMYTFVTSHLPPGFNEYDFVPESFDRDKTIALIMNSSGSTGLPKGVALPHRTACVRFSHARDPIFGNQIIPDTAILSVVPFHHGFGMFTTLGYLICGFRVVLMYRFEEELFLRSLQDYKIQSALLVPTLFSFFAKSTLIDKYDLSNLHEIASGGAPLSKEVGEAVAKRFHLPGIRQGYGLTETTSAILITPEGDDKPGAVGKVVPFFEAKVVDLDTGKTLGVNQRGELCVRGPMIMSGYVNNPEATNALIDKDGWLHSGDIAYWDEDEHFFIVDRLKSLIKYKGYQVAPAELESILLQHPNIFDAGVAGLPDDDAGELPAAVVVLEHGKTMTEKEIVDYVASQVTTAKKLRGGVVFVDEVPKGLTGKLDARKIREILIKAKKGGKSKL
#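 Purified P. pyralis luciferase (10nM final) with 10uM D-luciferin and 10uM ATP (Km levels) in 50mM Tris acetate pH 7.5, 10mM Mg acetate, 0.01% Tween-20, 0.05% BSA; qHTS 6-point titration, ~60 µM downward; luminescence read.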
# ELG1 DNA repair = blocks ELG1-dependent DNA repair in HEK293T cells; HEK293T ELG1-luciferase reporter, luminescence, 16 h; DNA damage induced by 5-fluorouridine; Potency, µM (highest dose often 46.1 µM), inactives show top-dose activity change, negative = inhibition, usual class: inhibitors; 2.3% of 330,000 active; also: % is scaled to controls: 0 for no effect and ±100 for the full control effect; nearly all actives have a fitted effect of over 55% in size
#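 Step one: seed 2,000 cells per well. Step two: pin-transfer compound or DMSO alongside 5-fluorouridine. Step three: incubate 16 hr, 37 °C, 5% CO2. Step four: add ONE-Glo, wait 30 min, read luminescence.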
# Rab9 promoter act = Rab9 promoter activation | Potency, µM (titrated, usually from 9.22 µM), for inactives: top-dose activation, negative = inhibition, hits mostly activators | AID 485297 | Huh7 Rab9 promoter-luciferase reporter, luminescence, 24 h | 2.8% of 320,000 active; also: % of control where 0% means no effect; nearly all actives have a fitted effect of over 60% in size
#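 Huh7 cells stably carrying a Rab9 promoter-luciferase reporter, 1500 cells per well in OP-MEM I with 10% FBS, treated with compound 24 hours at 37C. Luciferase activity read by luminescence after 10 minutes with Amplite reagent.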
# ELG1 genotoxic = inducers of genotoxicity in HEK293T ELG1-luciferase cells | HEK293T ELG1-luciferase reporter, luminescence, 16 h | Potency, µM (doses to about 46 µM), inactives show at the top dose activity change, positive = activation, usual class: activators | 1.3% of 330,000 active; also: % of control where 0% means no effect; nearly all actives have a fitted effect of over 60% in size
#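 Screening used a luciferase reporter fused to human ELG1 in HEK293T cells. Luminescence was read on a CCD plate imager after 16 hr exposure and 30 min ONE-Glo incubation.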
# * hit, by the source's call; u = inconclusive; x = no result shown. Rows were chosen to be rich in hits. Some 9.2% of all compounds tested hit in one or more screens of this group. Calls follow the shape of the dose curve; as a rule, active = well fitted curve in the direction sought with a large enough effect; inconclusive = small, poorly fitted or top-dose-only effect, or another doubt; inactive = no such curve, though single readings can be large; an effect the other way counts as inactive or inconclusive. Potency is read from the fitted curve at half-maximal effect.
SMILES,NPC1 prom act,SMN2 splice up,FLuc counter,ELG1 DNA repair,Rab9 promoter act,ELG1 genotoxic
Cn1nc(-c2ccc(Cl)cc2)c2cc(C(=O)N3CCN(C(=O)c4ccco4)CC3)sc21,7%,-3%,-11%,8.2µM*,-4%,-6%
COc1ccc(NC(=O)C2CCCN(c3ncccn3)C2)cc1 (stereo unspecified),u,x,17µM*,u,2.8µM*,u
CSc1cccc(NC(=S)N2CCCN(Cc3ccccc3F)C2)c1,-4%,6%,7%,-5%,-7%,-6%
O=C(/C=C/c1cccs1)N1CCN(c2ccccc2F)CC1,-3%,10%,-13%,u,-4%,6%
COc1ccc(-c2nc(C#N)c(NCCc3ccccc3)o2)cc1,18%,u,u,u,u,11%
O=C(CC(Nc1ccc(Cl)cc1Cl)C(=O)O)c1ccccc1 (stereo unspecified),6%,x,2.7µM*,u,10%,6.5µM*
CC(C)(C)OC(=O)NCCCC[C@H](NC(=O)c1nc[nH]c1C(=O)N1CCN(c2ccccc2)CC1)C(=O)OC(C)(C)C,-2%,x,0%,21µM*,-3%,-11%
CN(C)/C=C/C(=O)c1ccc(Cl)cc1,19%,-14%,u,u,13%,6%
CCn1c(=O)cc(SCC(=O)NCc2cccc(Cl)c2)c2ccccc21,x,1%,-15%,x,x,x
Cc1ccc(-c2cc(C(F)F)n3ncc(C(=O)N4CCc5ccccc54)c3n2)cc1,-21%,-36%,0%,21µM*,-27%,16%
C/C=C\C=C\C(=O)Nc1cccc(C2=NOC3(C2)C[C@H](C(N)=O)N(C(=O)c2ccccc2C(=O)c2ccccc2)C3)c1 (stereo partly specified),3%,x,21µM*,u,-5%,-2%
O=C(Nc1ccc(Cl)c(Cl)c1)N1CC=CCC1,2.5µM*,u,12µM*,u,3.5µM*,u
O=C(Nc1ccccn1)c1ccc(C(=O)Nc2ccccn2)cc1,u,x,u,u,u,13%
NNC(=O)c1cccc(COc2ccc(Br)cc2)c1,0.32µM*,1µM*,11µM*,u,0.1µM*,u
Nc1ccc2oc3ccc(N)cc3c(=O)c2c1,2.5µM*,u,24µM*,u,4µM*,u
CCOc1cc(/C=N/NC(=O)c2ccccc2OCc2ccc(F)cc2)ccc1O,-1%,x,u,5.8µM*,0%,-2%
COc1cc(/C=N/NC(=S)Nc2cccc(S(=O)(=O)N(C)C)c2)cc(OC)c1O,-3%,-8%,15µM*,21µM*,0%,-4%
Cc1ccc(O)c(-c2cc(-c3cccc(F)c3)n[nH]2)c1,-3%,u,u,u,-9%,10%
Cc1ccc(C)c(N2CCN(C(=O)CCc3nnc4n(CC(C)C)c(=O)c5ccccc5n34)CC2)c1,x,0%,2%,x,x,x
N=c1c(C(=O)NC2CCCCC2)cc2c(=O)n3ccccc3nc2n1Cc1ccco1,2%,x,-1%,-4%,-1%,-1%
COc1ccc(-n2cc(-c3ccccc3)nc2SC)cc1,u,20µM*,13µM*,u,u,u
C=CCn1c(Cc2ccccc2)nc2c(cnn2-c2ccccc2)c1=O,-1%,x,-11%,21µM*,-9%,-8%
COc1ccc(-c2cc3ccc(O)c(CN4CCN(CCO)CC4)c3oc2=O)cc1OC,x,x,1%,x,x,x
Cc1nc2cc(NC(=O)Nc3ccc(Br)cc3)ccc2o1,1.8µM*,11µM*,2.4µM*,u,0.5µM*,u
Cc1ccc2c(COC(=O)c3ccccc3F)cc(=O)oc2c1,u,x,0.19µM*,u,u,2.1µM*
CCOC(=O)c1ccc(N2C(=O)c3[nH]nc(-c4ccc(OCC)cc4)c3C2c2cccs2)cc1 (stereo unspecified),x,-9%,-6%,x,x,x
C/C(=N\NC(=O)c1ccc2c(c1)OCCO2)c1ccccc1,u,x,0.38µM*,u,3%,0.33µM*
COc1ccc(/C=C2\SC(=S)N(CCC(=O)NCCCn3ccnc3)C2=O)cc1,1%,x,19µM*,12%,-7%,0%
